For one experiment, the system named is Plasmodium falciparum NF54-HGL (transmission to Anopheles stephensi). The experiment is described as follows: percentage of barcode signal found in uninfected mosquitoes (transmission-blocking activity); higher = stronger blocking of transmission to mosquito, active = 80 or more. Conditions: 10 µM; gametocyte preincubation time 24 h; readout time post-feed 8 days. The procedure: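 The mixture was fed to Anopheles stephensi in 96-well plates as blood meals tagged with DNA-barcoded Asaia bacteria. Eight days later, mosquitoes were classed infected or uninfected by luminescence (mean + 5 SD of unfed controls). Barcodes were quantified by Luminex MagPlex-TAG in the pooled uninfected and infected Asaia cultures, background-corrected, and the score is % of barcode signal in uninfected mosquitoes = 100*Iu/(Iu+Ii).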
On to `CC1CC1C(=O)NC1CCN(CC2(c3ccccc3)CCCCC2)CC1` (configuration not stated), for which the “percentage of barcode signal found in uninfected mosquitoes” value (shortened to “percentage of barcode signal found”) is 97.6% (active). Still for that read-out and setting: next, `COc1cc(C2=NCCN2)ccc1-n1cc(-c2cccc(C3=NCCN3)c2)nn1`: 46.2% (inactive).

In the case of `Cc1noc(C)c1C(=O)N1CCCC(c2[nH]c3c(C)cccc3c2-c2ccncc2)C1` (configuration not stated), the “percentage of barcode signal found” value is 69.1% (inactive). On the same count and under the same terms, next, `CCc1cc(=O)n(C)c(SC(C)C(=O)Nc2ccc(F)cc2)n1` (configuration not stated): 48.5% (inactive); `COc1ccc(-c2nc(-c3cccc(NC(=O)Cc4ccc(F)cc4)c3)no2)cc1OC`: 5.39% (inactive); `Cc1ccc(Oc2ccc(NC(=O)CNc3ccccc3N3CCCC3=O)cc2)cc1`: 53.3% (inactive).

`Cc1cc2nc(NC(=O)C(C)(C)C)nc(Cl)c2n1Cc1ccc(Cl)cc1`: the “percentage of barcode signal found” value is 79.6% (inactive).

As for `CC(=O)NC[C@H]1CN(c2ccc(N3CCSCC3)c(F)c2)C(=O)O1`, the “percentage of barcode signal found” value was 24.7% (inactive). Same read-out and setting: the value for `N#Cc1ccc(-c2cnc(N)c(-c3ccc(C(N)=O)cc3)n2)cc1` was 69.6% (inactive); that for `Clc1cccc(C(c2ccc(CN3CCNCC3)cc2)n2ccnc2)c1` (configuration not stated) was 89.4% (active); that for `COc1ccccc1C(C)NCC(=O)Nc1cc(C(F)(F)F)ccc1Cl` (configuration not stated) was 11.8% (inactive). The same measure, in the same setting: next, `N#Cc1nc(-c2ccccc2F)oc1NCCc1ccccc1`: 1.26% (inactive); `CC[C@@H]([C@H](C)O)n1ncn(-c2ccc(N3CCN(c4ccc(OC[C@@H]5CO[C@@](Cn6cncn6)(c6ccc(F)cc6F)C5)cc4)CC3)cc2)c1=O`: 42.4% (inactive). Consider `CCC(Sc1nc2ccccc2o1)C(=O)Nc1nccs1` (configuration not stated), for which the “percentage of barcode signal found” value was -4.79% (inactive). Consider `CCOc1ccc(-c2nc(NC(=O)CS(=O)(=O)c3ccccc3)sc2C)cc1`, for which the “percentage of barcode signal found” value is -3.11% (inactive). On the same count and under the same terms, the value for `Cc1cc(Nc2ccncc2)n2nc(C)c(-c3ccccc3Cl)c2n1` was 53.9% (inactive); that for `CC(C)c1ncc(-c2ccncc2)c([C@H]2CC[C@H](CNC(=O)c3cccnc3)CC2)n1` was 31.4% (inactive); that for `CCOc1ccccc1C(=O)Nc1cccc(-c2nc3ncccn3c2C)c1` was 78.8% (inactive).

Turning to `CC(Oc1ccccc1)C(=O)Nc1nc(-c2ccccn2)cs1` (configuration not stated), the “percentage of barcode signal found” value was 84.2% (active).

The same experiment, now with this note: 20 µM; gametocyte preincubation time 24 h; readout time post-feed 8 days.
In the case of `CC(C)NCC(=O)Nc1cccc(C(=O)Nc2cccc(C(F)(F)F)c2)c1`, the “percentage of barcode signal found” value is 54% (inactive). On to `c1ccc(Oc2ccc(-c3cc(CN4CCOCC4)[nH]n3)cc2)cc1`, for which the “percentage of barcode signal found” value was 3.15% (inactive). Same read-out and setting: the value for `c1ccc2c(c1)CN(CC1CC1)CC1(CCN(Cc3c[nH]c4cnccc34)CC1)O2` was 30.7% (inactive); that for `CCN(CC)S(=O)(=O)c1ccc(C(=O)Nc2cc(C)nn2-c2nc(C)c(C)c(=O)[nH]2)cc1` was 66.7% (inactive). As for `COc1ccc(C2=NCCN2)cc1-c1cn(-c2cccc(C3=NCCN3)c2)nn1`, the “percentage of barcode signal found” value is 16.8% (inactive). On the same count and under the same terms, next, `Cc1ccc(S(=O)(=O)n2cc(-c3ccnc(N)c3)c3cc(Br)cnc32)cc1`: 1.79% (inactive); `CC(C)(C)c1ccc(N[C@@H]2CCCC[C@H]2NC(=O)c2ccco2)cc1`: 31.3% (inactive); `CC1(C)Cc2c(c(N3CCOCC3)nc3snc(Br)c23)CO1`: 97% (active). `Cc1ccc2[nH]c(C3CCCNC3)c(-c3ccncc3)c2c1` (configuration not stated): the “percentage of barcode signal found” value was 79.4% (inactive). Same read-out and setting: next, `COc1ccc(N(CCc2cccc(C)n2)C(C)=O)cc1`: 0.592% (inactive); `CNC(=O)CNc1nc(-c2ccccn2)nc2scc(-c3ccccc3)c12`: 69.6% (inactive). Same read-out and setting: the value for `COc1ccc(-c2nnc3ccc(-c4cccc(C(C)C)c4)cn23)cc1OC` was 47.3% (inactive); that for `Nc1ccc2ncnc(Nc3ccc(OCc4cccc(F)c4)c(Cl)c3)c2c1` was 17.8% (inactive).

Regarding `Cc1ccccc1CN1CCC(O)(c2ccc(Cl)c(C(F)(F)F)c2)CC1`, the “percentage of barcode signal found” value was -0.504% (inactive).

On to `COc1ccc(S(=O)(=O)Nc2ccc(CN3CCN(C(=O)c4cccc(C#N)c4)CC3)cc2)cc1`, for which the “percentage of barcode signal found” value is 8.68% (inactive). For the compound `NS(=O)(=O)c1cccc(-c2ccc3ncc(N4CCOCC4)nc3c2)c1`, the “percentage of barcode signal found” value is 64.7% (inactive). In the case of `CCn1ncc2c(NC3CCOCC3)c(CNC(=O)c3ccnn3C)c(C)nc21`, the “percentage of barcode signal found” value is 91.2% (active). `CC(=O)NCC1CN(c2ccc(-c3ccc(CNCc4cn[nH]n4)cc3)c(F)c2)C(=O)O1` (configuration not stated): the “percentage of barcode signal found” value is 9.84% (inactive).

The record behind these values is the supplement of paper PMC8726507.
